According to PubChem BioAssay (NCATS):
Results filed as inconclusive are left out. The source made the active and inactive calls. Calls follow the shape of the dose curve; as a rule, active = well fitted cell-killing curve with a large enough effect; inconclusive = small, poorly fitted or top-dose-only effect, or effect the other way; inactive = flat fitted curve, though single readings scatter.

What was measured:
Test in all cases: Primary qHTS to identify gynecologic anti-cancer compounds using libraries of approved drugs and bioactive compounds (AID 1345084); also: nearly all actives have a fitted effect of over 55% in size
C33A = details: Gynecologic cancer cell panel viability, ATPlite luminescence, 48 h; series mostly up to 57.5 µM
How it was run: (§1)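 48 h compound exposure at 37 C, 5% CO2; five-point qHTS. ATPlite luminescence readout of cell ATP.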

CAOV3 = details: Gynecologic cancer cell panel viability, ATPlite luminescence, 48 h; series mostly up to 57.5 µM
How it was run: as §1

CASKI = details: Gynecologic cancer cell panel viability, ATPlite luminescence, 48 h; series mostly up to 57.5 µM
How it was run: as §1

Es-2 = details: Gynecologic cancer cell panel viability, ATPlite luminescence, 48 h; series mostly up to 57.5 µM
How it was run: as §1

HeLa = details: Gynecologic cancer cell panel viability, ATPlite luminescence, 48 h; series mostly up to 57.5 µM
How it was run: as §1

Hek293T = details: Gynecologic cancer cell panel viability, ATPlite luminescence, 48 h, control line for the selectivity index; series mostly up to 57.5 µM
How it was run: as §1

JEG-3 = details: Gynecologic cancer cell panel viability, ATPlite luminescence, 48 h; series mostly up to 57.5 µM
How it was run: as §1

OV90 = details: Gynecologic cancer cell panel viability, ATPlite luminescence, 48 h; series mostly up to 57.5 µM
How it was run: as §1

PA-1 = details: Gynecologic cancer cell panel viability, ATPlite luminescence, 48 h; series mostly up to 57.5 µM
How it was run: as §1

SKOV3 = details: Gynecologic cancer cell panel viability, ATPlite luminescence, 48 h; series mostly up to 57.5 µM
How it was run: as §1

Tov-21-G = details: Gynecologic cancer cell panel viability, ATPlite luminescence, 48 h; series mostly up to 57.5 µM
How it was run: as §1

Tov112D = details: Gynecologic cancer cell panel viability, ATPlite luminescence, 48 h; series mostly up to 57.5 µM
How it was run: as §1
% is scaled to controls: 0 for no effect and ±100 for the full control effect.

C=C(C)C(C)C1OC23CC4(CO2)C(CCC2C5(C)CCC(OC6OCC(O)C(OC7OC(CO)C(O)C(OC8OCC(O)C(O)C8O)C7O)C6OC6OC(CO)C(O)C6O)C(C)(C)C5CCC24C)C3C(C)(O)C1OC(C)=O (stereo not drawn)
inactive: activity change, negative = cytotoxicity (C33A) 2.75% [at 11.6 µM] | activity change, negative = cytotoxicity (CAOV3) 4.55% [at 11.6 µM] | activity change, negative = cytotoxicity (CASKI) 5.79% [at 11.6 µM] | activity change, negative = cytotoxicity (Es-2) 0.0055% [at 11.6 µM] | activity change, negative = cytotoxicity (HeLa) 1.27% [at 11.6 µM] | activity change, negative = cytotoxicity (Hek293T) 12% [at 11.6 µM] | activity change, negative = cytotoxicity (JEG-3) -1.98% [at 11.6 µM] | activity change, negative = cytotoxicity (OV90) -0.379% [at 11.6 µM] | activity change, negative = cytotoxicity (PA-1) -1.12% [at 11.6 µM] | activity change, negative = cytotoxicity (SKOV3) 3.59% [at 11.6 µM] | activity change, negative = cytotoxicity (Tov-21-G) 1.52% [at 11.6 µM] | activity change, negative = cytotoxicity (Tov112D) 5.61% [at 11.6 µM]

CC(C)C(=O)c1cn(CC(=O)COc2ccc(Oc3ccccc3)cc2)c2ccc(C(=O)O)cc12
inactive: Potency (C33A) | Potency (CAOV3) | Potency (CASKI) | Potency (Es-2) | Potency (HeLa) | Potency (Hek293T) | Potency (JEG-3) | Potency (OV90) | Potency (PA-1) | Potency (SKOV3) | Potency (Tov-21-G) | Potency (Tov112D)

OCCc1ccc(O[C@@H]2O[C@H](CO)[C@@H](O)[C@H](O)[C@H]2O)c(O)c1
inactive: Potency (C33A) | Potency (CAOV3) | Potency (CASKI) | Potency (Es-2) | Potency (HeLa) | Potency (Hek293T) | Potency (JEG-3) | Potency (OV90) | Potency (PA-1) | Potency (SKOV3) | Potency (Tov-21-G) | Potency (Tov112D)

COC(=O)C1=CO[C@@H](O[C@@H]2O[C@H](CO)[C@@H](O)[C@H](O)[C@H]2O)[C@@H]2[C@@H](C)[C@@H](O)C[C@H]12
inactive: Potency (C33A) | Potency (CAOV3) | Potency (CASKI) | Potency (Es-2) | Potency (HeLa) | Potency (Hek293T) | Potency (JEG-3) | Potency (OV90) | Potency (PA-1) | Potency (SKOV3) | Potency (Tov-21-G) | Potency (Tov112D)

C=CC1(C)C=C2C(=O)CC3C(C)(C)CCCC3(C(=O)O)C2(O)CC1 (stereo not drawn)
inactive: Potency (C33A) | Potency (CAOV3) | Potency (CASKI) | Potency (Es-2) | Potency (HeLa) | Potency (Hek293T) | Potency (JEG-3) | Potency (OV90) | Potency (PA-1) | Potency (SKOV3) | Potency (Tov-21-G) | Potency (Tov112D)

COc1ccccc1-n1c(SCC(=O)Nc2nc3ccc(C)cc3s2)nc2c(c1=O)SCC2
inactive: Potency (C33A) | Potency (CAOV3) | Potency (CASKI) | Potency (Es-2) | Potency (HeLa) | Potency (Hek293T) | Potency (JEG-3) | Potency (OV90) | Potency (PA-1) | Potency (SKOV3) | Potency (Tov-21-G) | Potency (Tov112D)

O=C1NC(Cc2ccc(O)cc2)C(=O)N2CCCC12 (stereo not drawn)
inactive: Potency (C33A) | Potency (CAOV3) | Potency (CASKI) | Potency (Es-2) | Potency (HeLa) | Potency (Hek293T) | Potency (JEG-3) | Potency (OV90) | Potency (PA-1) | Potency (SKOV3) | Potency (Tov-21-G) | Potency (Tov112D)

CC[C@H]1OC(=O)[C@H](C)[C@@H](OC2C[C@@](C)(OC)[C@@H](O)[C@H](C)O2)[C@H](C)[C@@H](OC2O[C@H](C)C[C@H](NC)[C@H]2O)[C@](C)(O)C[C@@H](C)CN(C)[C@H](C)[C@@H](O)[C@]1(C)O (stereo partly drawn)
inactive: Potency (C33A) | Potency (CAOV3) | Potency (CASKI) | Potency (Es-2) | Potency (HeLa) | Potency (Hek293T) | Potency (JEG-3) | Potency (OV90) | Potency (PA-1) | Potency (SKOV3) | Potency (Tov-21-G) | Potency (Tov112D)

C=C1CC23CC1(O)CCC2C1=CC2OC(=O)C(C)(C2O)C1C3C(=O)O (stereo not drawn)
inactive: Potency (C33A) | Potency (CAOV3) | Potency (CASKI) | Potency (Es-2) | Potency (HeLa) | Potency (Hek293T) | Potency (JEG-3) | Potency (OV90) | Potency (PA-1) | Potency (SKOV3) | Potency (Tov-21-G) | Potency (Tov112D)

CC(C)(O)CNc1nc(Nc2ccnc(C(F)(F)F)c2)nc(-c2cccc(C(F)(F)F)n2)n1
inactive: Potency (C33A) | Potency (CAOV3) | Potency (CASKI) | Potency (Es-2) | Potency (HeLa) | Potency (Hek293T) | Potency (JEG-3) | Potency (OV90) | Potency (PA-1) | Potency (SKOV3) | Potency (Tov-21-G) | Potency (Tov112D)

CC(=O)c1c(C)cc(O[C@@H]2O[C@H](CO)[C@@H](O)[C@H](O)[C@H]2O)cc1O
inactive: Potency (C33A) | Potency (CAOV3) | Potency (CASKI) | Potency (Es-2) | Potency (HeLa) | Potency (Hek293T) | Potency (JEG-3) | Potency (OV90) | Potency (PA-1) | Potency (SKOV3) | Potency (Tov-21-G) | Potency (Tov112D)

C[C@@H]1O[C@@H](O[C@H]2[C@H](O)[C@@H](O)[C@H](OC[C@H]3O[C@@H](OC(=O)[C@]45CCC(C)(C)C[C@H]4C4=CCC6[C@@]7(C)C[C@H](O)[C@H](O[C@@H]8O[C@H](CO)[C@@H](O)[C@H](O)[C@H]8O)[C@@](C)(C(=O)O)C7CC[C@@]6(C)[C@]4(C)CC5)[C@H](O[C@@H]4O[C@H](CO)[C@@H](O)[C@H](O)[C@H]4O)[C@@H](O)[C@@H]3O)O[C@@H]2CO)[C@H](O)[C@H](O)[C@H]1O (stereo partly drawn)
inactive: activity change, negative = cytotoxicity (C33A) 4.28% [at 6.55 µM] | activity change, negative = cytotoxicity (CAOV3) 11.2% [at 6.55 µM] | activity change, negative = cytotoxicity (CASKI) 9.67% [at 6.55 µM] | activity change, negative = cytotoxicity (Es-2) 9.17% [at 6.55 µM] | activity change, negative = cytotoxicity (HeLa) 0.162% [at 6.55 µM] | activity change, negative = cytotoxicity (Hek293T) 3.11% [at 6.55 µM] | activity change, negative = cytotoxicity (JEG-3) -3.92% [at 6.55 µM] | activity change, negative = cytotoxicity (OV90) 0.564% [at 6.55 µM] | activity change, negative = cytotoxicity (PA-1) 15.2% [at 6.55 µM] | activity change, negative = cytotoxicity (SKOV3) 8.21% [at 6.55 µM] | activity change, negative = cytotoxicity (Tov-21-G) 6.93% [at 6.55 µM] | activity change, negative = cytotoxicity (Tov112D) 5.3% [at 6.55 µM]

CCOc1ccc(-c2ccc(Cn3c(CC(C)(C)C(=O)O)c(SC(C)(C)C)c4cc(OCc5ccc(C)cn5)ccc43)cc2)cn1
inactive: Potency (C33A) | Potency (CAOV3) | Potency (CASKI) | Potency (Es-2) | Potency (HeLa) | Potency (Hek293T) | Potency (JEG-3) | Potency (OV90) | Potency (PA-1) | Potency (SKOV3) | Potency (Tov-21-G) | Potency (Tov112D)

Cc1cccc(-c2[nH]c(CNc3ccccc3F)nc2-c2ccc3ncnn3c2)n1
inactive: Potency (C33A) | Potency (CAOV3) | Potency (CASKI) | Potency (Es-2) | Potency (HeLa) | Potency (Hek293T) | Potency (JEG-3) | Potency (OV90) | Potency (PA-1) | Potency (SKOV3) | Potency (Tov-21-G) | Potency (Tov112D)
